Laboratory results as given in article PMC4336329 (PLoS ONE, 2015).
The campaign covered roughly 310,000 compounds. About 14,000 (4.5%) showed an effect of 50% or more. Effects have a minus sign here. The list comes from a sample in which strong results are over-represented; it also holds similar structures and randomly drawn compounds.

molecular target: human ether-à-go-go-related gene (hERG) potassium channel (human, UniProt Q12809); test: primary screen, population patch clamp on CHO cells stably expressing hERG; higher = less effect of the substance
Sequence (Q12809 whole entry, looked up): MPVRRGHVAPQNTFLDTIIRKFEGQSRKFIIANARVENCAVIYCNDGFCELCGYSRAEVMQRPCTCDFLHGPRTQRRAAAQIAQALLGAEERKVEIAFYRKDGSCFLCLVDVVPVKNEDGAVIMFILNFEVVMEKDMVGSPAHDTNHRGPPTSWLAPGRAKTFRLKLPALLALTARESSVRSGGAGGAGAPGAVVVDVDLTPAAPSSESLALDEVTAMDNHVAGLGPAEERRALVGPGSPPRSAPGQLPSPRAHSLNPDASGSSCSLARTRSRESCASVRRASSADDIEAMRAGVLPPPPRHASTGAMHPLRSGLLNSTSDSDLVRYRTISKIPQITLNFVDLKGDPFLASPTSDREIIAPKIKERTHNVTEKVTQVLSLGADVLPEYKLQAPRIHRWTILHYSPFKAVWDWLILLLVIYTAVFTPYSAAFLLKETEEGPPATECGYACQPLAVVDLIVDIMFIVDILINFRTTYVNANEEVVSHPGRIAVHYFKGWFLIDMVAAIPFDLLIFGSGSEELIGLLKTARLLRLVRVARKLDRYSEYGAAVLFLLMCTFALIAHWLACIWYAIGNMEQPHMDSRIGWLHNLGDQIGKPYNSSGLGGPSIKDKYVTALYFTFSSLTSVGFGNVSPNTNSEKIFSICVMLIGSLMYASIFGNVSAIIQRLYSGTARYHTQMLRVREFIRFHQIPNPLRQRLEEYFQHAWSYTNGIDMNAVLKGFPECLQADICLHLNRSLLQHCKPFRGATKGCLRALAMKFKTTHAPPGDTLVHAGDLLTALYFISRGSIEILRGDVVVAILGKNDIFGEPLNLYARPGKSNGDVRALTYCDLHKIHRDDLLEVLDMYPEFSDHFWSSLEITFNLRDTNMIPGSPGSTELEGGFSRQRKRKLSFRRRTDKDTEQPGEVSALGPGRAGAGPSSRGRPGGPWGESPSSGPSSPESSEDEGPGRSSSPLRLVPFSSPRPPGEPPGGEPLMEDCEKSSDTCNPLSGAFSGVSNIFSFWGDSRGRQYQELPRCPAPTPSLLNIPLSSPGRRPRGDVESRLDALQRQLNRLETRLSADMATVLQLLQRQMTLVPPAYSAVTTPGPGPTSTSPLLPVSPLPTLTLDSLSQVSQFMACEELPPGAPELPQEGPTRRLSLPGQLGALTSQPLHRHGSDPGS
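Further: peak tail current of the secondary pulse compared with the same well before compound.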

| Structure (SMILES) | hERG current change (%, negative = inhibition) at 10uM [%] |
| --- | --- |
| Cc1ccc(C(C)C)c(OCC(=O)N2CCN(Cc3nc4cc([N+](=O)[O-])ccc4n3C)CC2)c1 | -65.8 |
| COc1ccc(-c2nnc(SCc3nnc(-c4ccc(Cl)cc4)o3)n2-c2ccccc2)cc1 | -56 |
| CC(=O)c1cccc(CN2CCC(n3nccc3NC(=O)CCOc3ccccc3)CC2)c1 | -3.2 |
| COc1cccc(-c2nn(-c3ccccc3)cc2CN(C)Cc2ccon2)c1 | 9.02 |
| CN(C)CCCN(C(=O)c1ccc(C(=O)c2ccccc2)cc1)c1nc2cc3c(cc2s1)OCCO3.Cl | -50 |
| COc1ccc(C(C#N)c2ccc(Cl)nn2)cc1 (stereo not drawn) | -2.07 |
| CN(C)CCN(C(=O)CCS(=O)(=O)c1ccccc1)c1nc2c(F)cccc2s1 | 13.6 |
| Cc1nc2ccccn2c1C(=O)N/N=C/c1ccc(CNC(=O)C(=O)Nc2ccccc2)o1 | -50.3 |
| Oc1ccc(N=Nc2ccc3c(c2)OCCO3)c(O)c1 | 22.6 |
| COc1cccc(CN(C)CC(=O)Nc2sc3c(c2C#N)CCC3)c1OC | 10.3 |
| O=C(c1cccs1)N1CCCC(N2CCN(c3cccc(C(F)(F)F)c3)CC2)C1 (stereo not drawn) | -68.4 |
| O=C(O)c1ccc(COc2ccc([N+](=O)[O-])cc2)o1 | 23.2 |
| COc1ccc(-n2c(SCC3CNC(=O)O3)nnc2-c2ccc(Cl)cc2)cc1 (stereo not drawn) | -54.8 |
| Cc1cc(NCCCn2ccnc2)n2ncc(-c3ccccc3)c2n1 | -67.6 |
| COc1ccc(OCC(=O)N/N=C(\C)c2ccc(-n3ccnc3)cc2)cc1 | -42.6 |
| O=C(CN1C(=O)c2ccc([N+](=O)[O-])cc2C1=O)NC1CCCCCC1 | 1.09 |
| CC(C)(C)NC(=O)CSc1ncccc1-c1nc2ccccc2[nH]1 | -4.73 |
| Cc1ccc(NC(=O)/C(=C\c2cccs2)NC(=O)c2ccccc2)cc1 | -3.84 |
| O=C(CSc1n[nH]c(=O)[nH]c1=O)c1ccc(Cl)cc1Cl | 16.1 |
| CCCN1C2CCCC1CC(NC(=O)Nc1cccc(C(C)=O)c1)C2 (stereo not drawn) | -5.62 |
| COc1ccc(-c2nc3c(s2)CN(S(C)(=O)=O)CC3)cc1OC | 15.2 |
| Cc1ccc(-c2c(C(=O)NCc3ccc(F)cc3)oc(=O)c3ccccc23)cc1 | -13 |

| Structure (SMILES) | hERG current change (%, negative = inhibition) at 10uM [%] |
| --- | --- |
| O=C(c1ccc(N2CCN(C(=O)c3ccc(F)c(F)c3)CC2)cc1)c1cccc(F)c1 | -16.7 |
| Cc1ccc(C(=O)NC(C)c2ccc(-n3ccnc3)cc2)cc1S(=O)(=O)N1CCOCC1 (stereo not drawn) | -65.1 |
| O=S(=O)(NCc1ccc(Cl)cc1)NCc1ccc(Cl)cc1 | 12.7 |
| COc1cccc(CC(=O)OCC(=O)NC2(C#N)CCCCC2)c1 | 16.5 |
| O=C(NCCCn1ccnc1)c1cc(S(=O)(=O)N2CCOCC2)ccc1F | 26.8 |
| CCOc1ccccc1C(C(=O)NCCOC)N(CCOC)C(=O)Cn1nnc2ccccc21 (stereo not drawn) | 18.5 |
| COc1cccc(N2CCN(Cc3nc(N)nc(N4CCCc5ccccc54)n3)CC2)c1 | -45 |
| C=CCc1ccc(OCC(O)COc2ccc(CC=C)cc2OC)c(OC)c1 | -24.5 |
| O=C(CCC(=O)Nc1ccc(F)cc1)N/N=C/c1cccnc1 | 17.8 |
| CCOc1ccc(C(=O)N2CCN(c3cccc(C)c3C)CC2)cc1 | -79.9 |
| CCCCC/C(=N/O)c1c(C)[nH]c2ccccc12 | 4.53 |
| O=C(CCN1CCCCC1)c1ccc2c(c1)OCO2 | -0.169 |
| CCN(CC)CCCNc1nc(-n2nc(C)cc2C)nc2sc3c(c12)CC(C)(C)OC3 | -23 |
| COc1ccc(NC(=O)c2c(C)noc2-c2snnc2C)cc1 | -1.51 |
| Clc1ccc(C(c2ccccc2)N2CCN(c3ccccn3)CC2)cc1 (stereo not drawn) | -5.64 |
| CN(C)/C=C\C(=C/C(=O)C(F)(F)F)Nc1ccccc1Oc1ccccc1 | -24.4 |
| O=C(N/N=C/c1ccc[nH]1)c1cc(-c2cccs2)nc2ccccc12 | 0.659 |
| C=CCc1ccccc1OCC(O)CN(CC)CC.Cl (stereo not drawn) | -30.5 |
| CCOc1ccc(NC(=O)c2nc(SCC)ncc2Cl)cc1 | 15 |
| O=C1Cc2cc(S(=O)(=O)NCc3ccccc3Cl)cc3c2N1CCC3 | 6.14 |
| Cc1cc(-c2nn(-c3ccccc3F)cc2CN2CCC(O)CC2)c(C)s1 | -28.9 |
| N#CC1=C(N)Nc2ncnn2C1c1ccccc1 (stereo not drawn) | 10.6 |

| Structure (SMILES) | hERG current change (%, negative = inhibition) at 10uM [%] |
| --- | --- |
| Cc1c(Cc2ccccc2)c(=O)oc2cc(OCC(=O)N3CCC(C(=O)O)CC3)ccc12 | 6.24 |
| COc1ccc(N2CCN(Cc3nc4c(c(=O)n(C)c(=O)n4C)n3Cc3cccc(C)c3)CC2)cc1 | -52.3 |
| N=c1c(S(=O)(=O)c2ccc(Br)cc2)cc2c(=O)n3ccccc3nc2n1Cc1ccco1 | 7.31 |
| CCCN1CCC(NC(=O)c2cccc(Oc3ccccc3)c2)CC1 | -51.9 |
| CS(=O)(=O)O.O.Oc1ccc2c3c1O[C@H]1c4oc5ccccc5c4C[C@@]4(O)[C@@H](C2)N(CC2CC2)CC[C@]314 | -76.9 |
| CCCOP(=O)(OCCC)c1nc(-c2ccccc2)oc1NCc1ccccc1 | 6.49 |
| CCOc1nc(Nc2ccc(OC)c(Cl)c2)nc(N2CCN(c3ccc(OC)cc3)CC2)n1 | 14.9 |
| COc1cccc(C(=O)N2CCN(C(=O)c3cccc(F)c3)CC2)c1 | -0.0938 |
| Cc1cc(Cl)ccc1OCC(=O)OCC(=O)NC1CCS(=O)(=O)C1 (stereo not drawn) | -12.2 |
| CC(C)Oc1ccc(C(CC(=O)N(C)CCC#N)c2ccc(F)cc2)cc1 (stereo not drawn) | -59.2 |
| Nc1nnnn1CC(=O)OCc1cccc(Br)c1 | -13.8 |
| COc1ccc(OC)c(NC(=O)CCc2nnc3ccc(NCc4ccco4)nn23)c1 | -15.2 |
| Cc1cccnc1NC(=O)Nc1cccs1 | 12.4 |
| O=C(Nc1ccc(N2CCOCC2)cc1)c1ccc(-c2ccccc2[N+](=O)[O-])o1 | 15.9 |
| CC(C)n1c(SCC(=O)Nc2ccccc2N2CCCCC2)nc2c1c(=O)n(C)c(=O)n2C | -36.7 |
| Cc1cc2oc(=O)cc(CN3CCCCC3C)c2cc1C(C)C (stereo not drawn) | -22 |
| Cc1c(NC(=O)/C(C#N)=C/c2c(Oc3ccccc3)nc3ccccn3c2=O)c(=O)n(-c2ccccc2)n1C | 5.93 |
| O=C(NCC(c1ccco1)N1CCc2ccccc21)c1ccccc1Br (stereo not drawn) | -29.3 |
| CCc1ccc2nc(NC(=O)Cn3cnc4ccccc4c3=O)sc2c1 | 9.75 |
| Cc1nc(SCC(=O)c2c(N)n(C3CC3)c(=O)[nH]c2=O)[nH]c(=O)c1CCO | 17 |
| O=C(CC(c1ccccc1)c1cc(Cl)ccc1O)N1CCCC1 (stereo not drawn) | -17.5 |
| Clc1ccc(/C=N/Nc2nn[nH]n2)cc1 | 12.6 |

| Structure (SMILES) | hERG current change (%, negative = inhibition) at 10uM [%] |
| --- | --- |
| O=C(CNC(=S)N(CCCN1CCOCC1)Cc1cccs1)N1CCCCCC1 | -41.4 |
| COc1ccc(S(=O)(=O)N(C)CC(=O)NCCN2CCOCC2)cc1Cl | 6.98 |
| Cc1cccc(-c2nnc(SCC(=O)Nc3nc4c(s3)CCCC4)n2C)c1 | -37.3 |
| CCO[C@H]1OC(C(=O)N2CCN(Cc3ccccc3)CC2)=C[C@@H](c2cn(C(C)=O)c3ccccc23)[C@@H]1CCCO | -54 |
| CCOC(=O)Cn1c(=N)n(CCOc2ccc3ccccc3c2)c2ccccc21.Cl | -75.3 |
| COc1cc(CNCCO)ccc1OCCc1ccccc1 | 6.61 |
| CCOc1nc(NCCc2ccc(OC)c(OC)c2)nc(N2CCN(c3ccc(OC)cc3)CC2)n1 | -3.79 |
| CCCc1nnc(NC(=O)CCC(=O)N2CCN(CCOc3ccc(C)cc3)CC2)s1 | -51.2 |
| CC(=O)Nc1nc2c(c3c1c(=O)oc1ccccc13)CCCCC2 | -7.1 |
| Cc1ccc(-c2nc(CSCC(=O)NCc3cccnc3)c(C)o2)cc1 | -15.3 |
| O=C(O)C(=O)O.c1ccc(CN2CCN(C(c3ccccc3)c3ccccc3)CC2)cc1 | 2.22 |
| S=c1[nH]nc(COc2ccc(Cl)cc2Cl)n1-c1ccccc1 | 19.1 |
| COc1ccccc1CNC(=O)COC(=O)c1nc(Cl)ccc1Cl | -2.78 |
| CCOc1ccc(N(C)S(=O)(=O)c2cc(-c3cc(C)no3)ccc2C(C)C)cc1 | 4.4 |
| Cc1ccc2[nH]c3c(=O)n(Cc4ccncc4)cnc3c2c1 | 4.77 |
| Cc1nn(Cc2ccccc2Cl)c(C)c1NC(=O)Cn1nc([N+](=O)[O-])c(Cl)c1C | 7.21 |
| CC12CCC(C(=O)N(CC(O)CN3CCN(Cc4ccccc4)CC3)C1=O)C2(C)C.Cl (stereo not drawn) | -6.03 |
| COc1ccc(C(=O)NC2CCN(CC(=O)NCc3cccc(OC)c3)CC2)cc1 | -19.9 |
| COc1ccc(NC(=O)[C@@H]2CC=C[C@@H]3CCN(Cc4ccccc4)C(=O)[C@@H]32)cc1 | -8.12 |
| O=C(NN1CC(=O)N(c2cc(Cl)cc(Cl)c2)CC1=O)c1sccc1Cl | -0.682 |
| O=C1C2C(c3ccccc3)CC=CC2[C@H](c2ccc(C(F)(F)F)cc2)N1Cc1ccccc1 (stereo partly drawn) | -2.51 |
